In the library only some 6.5% were active in any assay of this set; here they are far more common.
HCMV inh – blocks human cytomegalovirus replication. HFF cells, HCMV-luciferase reporter, 72 h; stronger effect = lower value. activity change, negative = inhibition, % at 57.5 µM. actives 4.5% (n = 410,000); in the data active = activity change below about -60%; inconclusive = no clear call, values can overlap the other calls; inactive = above about -39%
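Compounds were evaluated in HFFs infected with an HCMV luciferase reporter virus (MOI 1 PFU/cell). Luciferase in lysates collected 72 h post infection served as the replication measure.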
Marburg entry inh – blocks Marburg virus binding to or entry into cells. Marburg virus pseudotyped entry inhibition, cell reporter. Potency, µM (doses to about 37.8 µM), for the others: at the highest dose activity change, negative = inhibition, hits mostly inhibitors. actives 1.8% (n = 300,000). AID 540276; calls by dose curve; tested in HEK293 cells; also: potency is read from the fitted curve at half-maximal effect
FMDV inh – antivirals against foot and mouth disease virus. FMDV antiviral cell-based qHTS. actives 1.2% (n = 410,000). AID 1159524. Potency, µM (doses to about 57.9 µM), for inactives: at the highest dose activity change, negative = inhibition, most hits filed as inhibitors; calls by dose curve; tested in HEK293T cells; also: read-out not given here; potency is read from the fitted curve at half-maximal effect; nearly all actives have a fitted effect of over 45% in size
LASV entry inh – inhibitors of Lassa virus binding or cell entry. Lassa virus pseudotype entry inhibition, cell reporter. Potency, µM (series often up to 37.9 µM), without a hit: at the highest dose activity change, negative = inhibition, actives largely listed as inhibitors. actives 1.2% (n = 300,000); calls by dose curve; tested in HEK293 cells; also: potency is read from the fitted curve at half-maximal effect; nearly all actives have a fitted effect of over 50% in size
VACV Venus inh – vaccinia inhibition (Venus reporter); actives 0.46% (n = 330,000); Vaccinia virus Venus reporter expression, fluorescence; Potency, µM (doses to about 36.5 µM), for the others: at the top dose activity change, negative = inhibition, hits mostly inhibitors; calls by dose curve; tested in A549 cells; also: potency is read from the fitted curve at half-maximal effect; nearly all actives have a fitted effect of over 30% in size
VACV mCherry inh – vaccinia inhibition (mCherry reporter); Vaccinia virus mCherry reporter infection, fluorescence; Potency, µM (highest dose often 36.5 µM), without a hit: at the top dose activity change, negative = inhibition, most hits filed as inhibitors; actives 0.63% (n = 310,000); AID 720579; calls by dose curve; tested in A549 cells; also: potency is read from the fitted curve at half-maximal effect; nearly all actives have a fitted effect of over 35% in size
* = called active by the depositor; i = inactive; ? = inconclusive; . = no result shown; [ ] = another dose, or the depositor's remark. % is scaled to controls: 0 for no effect and ±100 for the full control effect.

SMILES | HCMV inh | Marburg entry inh | FMDV inh | LASV entry inh | VACV Venus inh | VACV mCherry inh
Cc1cc(O)c(C(c2ccc(F)cc2)N2CCCCC2)c(=O)n1Cc1ccco1 (stereo not given) | 14 | . | -13% | 11%[46.1 µM] | -6% | -8%
COc1ccc(-c2cscc2N)cc1 | -3 | . | . | . | . | .
CC(C)[C@H](NC(=O)CNC(=O)OC(C)(C)C)C(=O)N[C@H](C=O)C(C)C | . | . | -3% | . | -4%[60.7 µM] | -6%[60.7 µM]
O=C(c1cnn(-c2nccc(-c3ccccc3F)n2)c1C1CC1)N1CCCCC1c1cccnc1 (stereo not given) | . | . | -8% | . | -28% | ?
CCOc1cc(/C=N\Nc2nc(Nc3ccccc3)nc(N3CCOCC3)n2)ccc1OC(=O)c1ccco1 | -5 | 3.3µM* | -7% | ? | ? | ?
CCNC(=S)N/N=C/c1cccc(/C=N/NC(=S)NCC)c1 | -37 | -14%[46.1 µM] | -7% | 6% | 9% | 16%
COc1cccc(Cn2c(=O)c(C)nc3cnc(OCc4ccccc4)nc32)c1 | . | . | -20% | . | . | .
COc1cccc(CNC(=O)C2CCN(S(=O)(=O)c3ccc4c(c3)CCCN4C(C)=O)CC2)c1 | 13 | . | -15% | -4%[46.1 µM] | 3% | -5%
COC(=O)[C@@H]1[C@@H](CO)[C@@H]2Cn3c(cccc3=O)[C@H]1N2Cc1ccccc1OC | 19 | . | . | . | . | .
Cc1ccc(N2CCN(S(=O)(=O)c3nnc(NC(=O)c4cccc(F)c4)s3)CC2)cc1 | 9 | . | -30% | 10%[46.1 µM] | ? | ?
COc1ccc([C@@H]2[C@@H](C(=O)N3CCOCC3)CC(=O)N2C(=O)CCc2ccccc2)cc1 | -7 | . | . | . | . | .
NC(=O)c1cc(N)ccc1N1CCCC1 | 44 | 5% | -19% | -7% | 31% | 13%
COCCN1C(=O)NC(CCc2ccccc2)C(C(C)=O)=C1C (stereo not given) | . | 5%[14.2 µM] | . | . | . | .
CC(=O)c1ccc(N2CCN(C(=O)c3cccc(Oc4ccccc4)c3)CC2)cc1 | -1 | ? | -21% | 3.2µM* | -24% | -12%
CCOc1cc(/C=C2\C(=O)ON=C2C)ccc1OCc1ccccc1 | -76* | ? | 28µM* | 8% | -5% | -14%
Cc1noc(C)c1COc1ccccc1C(=O)N1CCN(S(=O)(=O)c2ccccc2C(F)(F)F)CC1 | -18 | -4% | -11% | -11% | -11% | i
Cc1ccc(NC(=O)COC(=O)C2CCN(c3ccc(C(F)(F)F)cn3)CC2)cc1 | -73* | . | -2% | . | . | .
O=C(Nc1ccc(Nc2ccccc2)cc1)c1cc([N+](=O)[O-])ccc1Cl | 43 | . | ? | . | . | .
Cc1ccc(NC(=S)N2CCC(c3nc4ccccc4s3)CC2)cc1C | -90* | -14% | . | ? | -16% | -27%
COc1ccc(CN2C(=O)C(n3ccc4ccccc43)c3cc(OC(F)(F)F)ccc32)cc1 (stereo not given) | -91* | . | . | . | . | .
C=CCOc1ccccc1CN1CCC(n2nccc2NC(=O)C2CCOC2)CC1 (stereo not given) | ? | -13% | -9% | 9% | -12% | -16%
COc1cccc(NC(=O)/C(C#N)=C/c2c(C)n(Cc3ccccc3)c3ccccc23)c1 | -27 | . | ? | ? | 7% | -20%
CC(C)(C)c1ccc(Cn2cnc(-c3ccc([N+](=O)[O-])cc3)c2)cc1 | 56 | ? | 12% | 8.9µM* | -26% | -6%
C=CCn1c(O)c(C=Nc2c(C)n(C)n(-c3ccccc3)c2=O)c(=O)[nH]c1=O | 34 | . | -14% | . | . | .
COC(=O)c1cccc(NC(=O)N(C)CCc2c(C)nn(C)c2C)c1 | 20 | . | 20% | -11%[46.1 µM] | 2% | -9%
SMILES | HCMV inh | Marburg entry inh | FMDV inh | LASV entry inh | VACV Venus inh | VACV mCherry inh
COc1cc(-n2nc(C)c3c2OC(N)=C(C#N)C3c2ccccc2)c(Cl)c(Br)c1O (stereo not given) | . | -54% | 22µM* | 0% | -22% | 0%
Cc1cccc(N(C)C(=O)c2cc3c(=O)oc4ccc(C)cc4c3s2)c1 | -12 | 0%[46.1 µM] | 3% | ? | -3% | 2%
CS(=O)(=O)c1cccc(-c2nnc(NC(=O)c3ccc4ncsc4c3)o2)c1 | 5 | 17% | -27% | 2% | -5% | -5%
C=CCn1c(-c2cccc(OC)c2OC)n[nH]c1=S | -70* | ? | ? | -26% | -9% | -9%
CC(=O)/C(C#N)=C1\NC(=O)C(Cc2ccc(C)c(Cl)c2)S1 (stereo not given) | -92* | ? | 14% | ? | 56%[7.34 µM] | -2%[7.34 µM]
Cc1ccc(C(=O)N/N=C/c2ccc(-c3ccccc3[N+](=O)[O-])o2)cn1 | -64* | 5% | -25% | 18% | ? | ?
O=S(=O)(c1ccc(Br)s1)N1CCN(c2ccnc3cc(Cl)ccc23)CC1 | -72* | ? | ? | -20% | -13% | -8%

Screening results (PubChem BioAssay)
